# Among all 420,000 compounds or so, about 50,000 (12%) were called active. About 26% were inconclusive and are not listed. For the sample, actives were picked, then their nearest neighbours and some compounds at random. Values without a mark were called inactive. The call rests on the fitted dose curve; in most records, active means well fitted inhibition curve with a large enough effect; inconclusive means small, poorly fitted or top-dose-only effect; inactive means flat fitted curve, though single readings scatter.
# Assay: qHTS for Inhibitors of human tyrosyl-DNA phosphodiesterase 1 (TDP1): qHTS in cells in presence of CPT; further: nearly all actives have a fitted effect of over 55% in size
# Conditions: chicken DT40 Tdp1-/-;hTDP1 cells + 20 nM CPT, ATP luminescence, 48 h; series mostly up to 46.2 µM; activity change, negative = growth inhibition: at the top concentration
# Text: Human tyrosyl-DNA phosphodiesterase 1 (TDP1) is a novel repair gene, and we propose to use it as a new target for anticancer drug development. TDP1 is not an essential protein, but under treatment with topoisomerase I poison (camptothecin: CPT), TDP1 works as a critical factor for cell survival. To directly identify novel TDP1 inhibitors active in a cellular environment, we have knocked-out the Tdp1 gene in chicken DT40 cells (Tdp1-/-) and generated a complemented counterpart cells that contains a stable transfection of the human TDP1 gene (Tdp1-/-;hTDP1 cells). For the primary screen, Tdp1-/-;hTDP1 cells will be exposed to small molecules in the presence or absence of CPT, and their growth kinetics will be evaluated after 48 hours by measuring ATP activity. […] The hit compounds will then be evaluated in the presence or absence of CPT using Tdp1-/- cells. […] In tertiary assays, biochemical gel-based assays will be used to assess whether the hit compounds specifically target TDP1. To this end, we have screened this cell line against the MLSMR in two primary screens. In one screen we add CPT and in the other we screen in the absence of CPT; this AID represents the screen where CPT was present. NIH Chemical Genomics Center [NCGC] NIH Molecular Libraries Probe Centers Network [MLPCN] MLPCN Grant: MH095538 Assay Submitter (PI): Yves Pommier, NCI
# DT40-hTDP1 cells with 20 nM Camptothecin (add 20 microL of 1 mM CPT stock in 1 L of cell culture medium) were dispensed at 400 cells/5microL/well in tissue culture treated 1536-well white wall/solid bottom assay plates (Greiner Bio-One North America, NC, U.S.A.) using a Multidrop Combi 8 channel dispenser (Thermo Fisher, Waltham, MA, USA). 23 nL compounds and controls were transferred using the pin tool (Kalypsys, San Diego, CA, USA) to the assay plates. The assay plates were then incubated at 37 masculineC for a minimum 48 hr. Three microL of Cell Titer Glo solution was added to the plates and incubated at RT in dark for 30 min. Luminescence was read using ViewLux (Perkin Elmer) with 1 sec exposure slow speed, high gain and 2x binning.
# On the % scale 0 is the no-effect control and ±100 the full control effect; potency means the concentration at half of the fitted maximal effect.
Compound,"activity change, negative = growth inhibition",Potency
COc1ccc(-c2cc(C(=O)NCc3ccco3)no2)cc1OC,-0.397%,
COc1ccc(OCCCON2C(=O)c3ccccc3C2=O)cc1,,inactive
COc1ccc(C(=O)Cc2cnn(-c3ccccc3)c2)c(O)c1,-20.1%,
COc1ccc(O)c(/C=N/N=C/c2cccc([N+](=O)[O-])c2)c1,-19.7%,
COc1cc(/C=C2\CCCc3c2nc2ccccc2c3C(=O)O)cc(Cl)c1O,5.4%,
CCN(CC)S(=O)(=O)c1ccc2[nH]c(=O)cc(C(=O)N(C)C3CCS(=O)(=O)C3)c2c1 (stereo unspecified),3.51%,
CN(Cc1ccc(F)cc1Cl)S(=O)(=O)c1cccs1,-6.15%,
O=C(Cn1nnc2ccccc2c1=O)Nc1cc(C(F)(F)F)ccc1N1CCOCC1,-19.8%,
Cc1ccc(-n2ncc3c(NCCCn4ccnc4)ncnc32)cc1Cl,,20.6 µM (active)
CC(C)OC(=O)CN1CCN(c2ccc(Cl)cc2)CC1,-10%,
Cc1ccc(N2CCN(c3ccc([N+](=O)[O-])cn3)CC2)c(C)c1,-24.7%,
COc1ccc(Cc2nc3ccc(C(=O)NCc4ccc(OC)cc4OC)cc3o2)cc1,,16.4 µM (active)
O=C(NCc1ccco1)C(c1ccncc1)N(C(=O)Cn1nnc2ccccc21)c1ccccc1 (stereo unspecified),3.69%,
Cc1ccc2c(c1)C1CN(C)CCC1N2S(=O)(=O)c1cccc(F)c1 (stereo unspecified),-24.4%,
CCOC(=O)c1cc(-c2ccccc2)n(-c2cccc(C(=O)Nc3cc(OC)cc(OC)c3)c2)c1C,-5.9%,
Cc1ccc(S(=O)(=O)NCC(=O)NNC(=O)c2ccc(Br)cc2)cc1C,8.9%,
Cc1cc(C)nc(Nc2cc([N+](=O)[O-])ccc2C)n1,8.55%,
COc1ccc(NS(=O)(=O)c2ccc(C)c(C(=O)NNC(=O)c3csc(N4CCOCC4)n3)c2)cc1,2.85%,
O=C(COC(=O)c1cc(S(=O)(=O)N2CCOCC2)ccc1F)NC1CC1,13.6%,
Cc1[nH]n(-c2ccccc2)c(=O)c1/C=N/NC(=O)c1ccoc1C,,1.46 µM (active)
C=CCN(c1ccc(Cl)cc1)S(=O)(=O)c1cccc(C(=O)OCC(=O)N(C)C)c1,-1.6%,
CSc1ncc(C(=O)NCc2ccccc2Cl)c(C(F)(F)F)n1,-20.8%,

Compound,"activity change, negative = growth inhibition",Potency
Cc1ccc(NC(=O)c2cc3ccccc3o2)cc1,1.36%,
CN(C)c1ccc(S(=O)(=O)NCC(=O)NCC2CCCCC2)cc1[N+](=O)[O-],3.18%,
Cn1c(=O)c2c(SCC(=O)NCC3CCCO3)nc(-c3ccccc3F)nc2n(C)c1=O (stereo unspecified),-2.94%,
CCOC(=O)[C@]12CCC=C1N(Cc1ccco1)C(=O)[C@H](CC(=O)N1CCSCC1)C2,-27.5%,
O=C(c1ccco1)N1CCN(C(=O)C2CCCN(S(=O)(=O)c3cccc4nsnc34)C2)CC1 (stereo unspecified),-28%,
Cn1cnc2c1c(=O)n(Cc1ccccc1C#N)c(=O)n2C,-5.65%,
CCOC(=O)[C@H]1[C@H]2COc3ccccc3[C@@H]2N2C(=O)CN(Cc3ccccc3)C(=O)[C@@]12C,2.35%,
CC(C)N(C(=O)Cn1cc(SCC(=O)N2CCCC2)c2ccccc21)C(C)C,10.2%,
COCCN(C(=O)CCC(=O)Nc1nccs1)C(C(=O)NCCC(C)C)c1ccc(F)cc1 (stereo unspecified),8.82%,
O=C(Nc1ccncc1)c1cc(-c2ccccn2)nc2ccc(Br)cc12,17%,
O=S1(=O)CC(N2CCN(c3ccccn3)CC2)CN1Cc1ccc(F)cc1 (stereo unspecified),-24.6%,
CCOC(=O)C1=CC[C@@H](c2ccccc2)N(S(=O)(=O)c2ccc(C)cc2)[C@H]1c1cccc(OC)c1,,23.1 µM (active)
CC(=O)Nc1cccc(Nc2ccc(C#N)cc2)c1,-39.3%,
Cc1[nH]n(-c2ccccc2)c(=O)c1CCOC(=O)c1ccc(C(F)(F)F)cc1,4.03%,
Cn1sc(=O)c2cc(S(=O)(=O)NC3CC3)ccc21,,2.91 µM (active)
COC(=O)c1ccc(C(=O)OC)c(NC(=S)N2CCN(c3ccc(F)cc3)CC2)c1,-26.1%,
COc1ccc(C2=CC(c3ccccc3Cl)n3nc(-c4ccc(Cl)cc4)nc3N2)cc1 (stereo unspecified),-25.4%,
CC(Oc1ccc(Cl)cc1)c1ccnn1S(C)(=O)=O (stereo unspecified),-16.9%,
O=C(N/N=C/c1c[nH]c2ccccc12)c1ccccc1O,11.7%,
O=C(COC(=O)c1ccncc1)Nc1ccc2c(c1)OCO2,2.53%,
COc1cc(OC)cc(C(=O)NCC(=O)OCc2csc(-c3ccccc3)n2)c1,,16.4 µM (active)
COc1ccc(-c2cc(-c3nc(-c4cc(OC)c(OC)c(OC)c4)no3)[nH]n2)c(OC)c1,,20.6 µM (active)

Compound,"activity change, negative = growth inhibition",Potency
CCn1c(SCC(=O)Nc2nccs2)nnc1-c1ccco1,1.22%,
CNC(=O)c1sc(NCc2ccccc2OC)nc1C,4.75%,
O=C1NC(c2ccccc2)Cc2ccncc21 (stereo unspecified),-1.24%,
CC1C(=O)Nc2ccccc2N1C(=O)c1ccc(F)cc1F (stereo unspecified),-6.81%,
O=C1N(Cc2ccc3c(c2)OCO3)c2ccccc2C1(O)c1c[nH]c2ccccc12 (stereo unspecified),,18.4 µM (active)
O=S(=O)(Cc1ccc(Cl)cc1Cl)c1ccc(Cl)cc1,,0.82 µM (active)
NC(=O)C1CCN(C(=O)c2cc(S(=O)(=O)N3CCN(c4ccccc4)CC3)ccc2Cl)CC1,,10.3 µM (active)
O=C(NCc1ccccc1)C(c1ccco1)N(C(=O)c1csnn1)c1ccccc1F (stereo unspecified),,inactive
C[C@H]1Cn2cnc(C(=O)N[C@H](C)c3ccccc3)c2C(=O)N1,-2.86%,
CCc1noc(C)c1C(=O)Nc1nc2ccc(OC)cc2s1,13.8%,
COc1cc(OC)cc(-c2nc3ccccc3c(=O)n2NC(=O)c2cccnc2Cl)c1,17.5%,
COc1ccc2cc(S(=O)(=O)Nc3ccccn3)ccc2c1,2.24%,
O=C(COc1ccccc1O)NC1CCCC1,11.9%,
Cc1c(C2=CCN(S(=O)(=O)c3ccc(Cl)cc3)CC2)c2ccccc2n1C,-25%,
CCCc1c(C(=O)O)cnn1-c1ccc(Cl)cc1,4.33%,
CN(C(=O)CSc1nnc(C2CC2)n1C)C1CCCc2ccccc21 (stereo unspecified),-12.5%,
Cc1cnc(CNc2ncncc2-c2ccccc2Cl)cn1,-18.5%,
COc1ccc(C(CNC(=O)c2ccc(S(=O)(=O)Nc3ccccc3F)cc2)N(C)C)cc1 (stereo unspecified),-13.4%,
Cc1ccc(CC(=O)N(C)CC(=O)N(CC(C)C)c2c(N)n(CC(C)C)c(=O)[nH]c2=O)cc1C,2.72%,
COc1ccc(/C=C(\NC(=O)c2ccc(OCC(C)C)cc2)C(=O)OCc2ccco2)cc1,,20.6 µM (active)
CC(=O)Nc1ccccc1OC(C)C(=O)N1CCC(C)CC1 (stereo unspecified),-10.5%,
CC(C)CNC(=S)NNC(=O)c1ccccc1OC(F)F,3.45%,

# Source: PubChem BioAssay AID686979 (National Center for Advancing Translational Sciences (NCATS), 2013)
